In ChEMBL document CHEMBL4649985, “Generation of a Selective Small Molecule Inhibitor of the CBP/p300 Bromodomain for Leukemia Therapy” (Cancer Res, 2015):
Values joined by “and” are separate entries in the source; they are usually repeats but may differ in a detail not shown here. Equal entries are not always repeated.

Columns and labels:
[1] = molecular target: Bromodomain-containing protein 4 (Homo sapiens) (UniProt O60885); conditions: Compound concentration 10.0 uM, Protein concentration 2.0 uM
[2] = molecular target: T1, Transcription intermediary factor 1-alpha (Homo sapiens) (UniProt O15164); conditions: Compound concentration 10.0 uM, Protein concentration 2.0 uM
T1 sequence (whole entry): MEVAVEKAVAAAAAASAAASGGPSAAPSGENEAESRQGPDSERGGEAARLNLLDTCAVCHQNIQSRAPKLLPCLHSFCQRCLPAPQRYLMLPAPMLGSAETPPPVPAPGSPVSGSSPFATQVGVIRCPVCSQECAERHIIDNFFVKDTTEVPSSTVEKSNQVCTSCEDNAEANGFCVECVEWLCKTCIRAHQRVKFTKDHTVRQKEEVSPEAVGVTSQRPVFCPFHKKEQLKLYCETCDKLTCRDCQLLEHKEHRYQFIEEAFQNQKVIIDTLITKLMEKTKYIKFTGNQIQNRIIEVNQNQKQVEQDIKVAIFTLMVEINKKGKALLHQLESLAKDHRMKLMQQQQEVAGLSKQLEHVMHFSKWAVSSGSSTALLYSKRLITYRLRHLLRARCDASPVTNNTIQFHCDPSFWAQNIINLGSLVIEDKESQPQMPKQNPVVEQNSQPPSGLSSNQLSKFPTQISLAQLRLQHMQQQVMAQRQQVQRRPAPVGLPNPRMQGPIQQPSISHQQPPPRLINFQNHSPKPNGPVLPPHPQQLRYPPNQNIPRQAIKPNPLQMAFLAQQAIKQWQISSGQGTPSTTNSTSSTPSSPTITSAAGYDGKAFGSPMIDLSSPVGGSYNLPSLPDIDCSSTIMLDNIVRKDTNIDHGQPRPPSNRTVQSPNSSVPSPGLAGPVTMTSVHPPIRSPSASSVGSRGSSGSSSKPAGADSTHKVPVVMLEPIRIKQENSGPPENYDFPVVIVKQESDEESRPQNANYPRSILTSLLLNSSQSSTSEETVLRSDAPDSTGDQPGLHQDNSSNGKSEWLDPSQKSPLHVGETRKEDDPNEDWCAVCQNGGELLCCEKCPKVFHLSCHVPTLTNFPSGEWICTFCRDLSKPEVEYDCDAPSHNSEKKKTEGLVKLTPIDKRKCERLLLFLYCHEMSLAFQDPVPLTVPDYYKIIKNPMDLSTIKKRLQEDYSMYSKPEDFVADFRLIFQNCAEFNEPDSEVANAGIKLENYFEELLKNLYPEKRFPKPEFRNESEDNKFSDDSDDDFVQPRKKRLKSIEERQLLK

SMILES: CCC(=O)N1CCOc2c(cc(-c3ccc(OC)c(OC)c3)cc2OC[C@H]2CCCN(C)C2)C1
- ΔTm [1]: 2.08 °C and 2.81 °C
- ΔTm [2]: 1.25 °C
